From PubChem BioAssay (EPA / NIEHS) come the findings set out here.

SMILES strings stand for the structures. The source made the active and inactive calls. How the source made its calls: active means hit-call score of the fitted dose curve at least 0.9, where 1 is the maximum; inactive means score below 0.9.

A short description of this test: ATG_TA_CIS: Attagene CIS-FACTORIAL HepG2 Assay for human TA Basal Promoter (AID 2282964). Conditions: HepG2 Attagene CIS-factorial TA basal promoter reporter; actives raise or lower the signal. How it is done:
ATG_CIS is a cell-based, multiplexed-readout assay that uses HepG2, a human liver cell line, with measurements taken at 24 hours after chemical dosing in a 24-well plate.ATG_TA_CIS is one of 52 assay component(s) measured or calculated from the ATG_CIS assay. It is designed to make measurements of mRNA induction, a form of inducible reporter, as detected with fluorescence intensity signals by Reverse transcription polymerase chain reaction (RT-PCR) and Capillary electrophoresis technology.Data from the assay component ATG_TA_CIS was analyzed into 1 assay endpoint. This assay endpoint, ATG_TA_CIS, was analyzed with bidirectional fitting relative to DMSO as the negative control and baseline of activity. Using a type of inducible reporter, measures of mRNA for gain or loss-of-signal activity can be used to understand the background control at the transcription factor-level as they relate to the gene . Furthermore, this assay endpoint can be referred to as a secondary readout, because this assay has produced multiple assay endpoints where this one serves a background control function. To generalize the intended target to other relatable targets, this assay endpoint is annotated to the background measurement intended target family, where the subfamily is internal marker.
Human liver HepG2 cells are transiently transfected with multiple reporter transcription units (MRTUs) in 6-well plates using FuGene 6 reagent (Roche; 3 ml FuGene/1 mg DNA). The MRTU constructs are regulated by a cis-regulating element (promoter). […] A major difference between the CIS and TRANS system is that in CIS activities of endogenous TFs are measured, whereas the TRANS assay evaluates changes in activities of exogenous, chimeric NR-Gal4 proteins. […] At the end of 24 hour incubation, total RNA was isolated using TriZol reagent (Invitrogen). The isolated RNA is then reverse-transcribed using oligo(dT) primer and Mo-MLV reverse transcriptase (Invitrogen) with DNAse I (Ambion) treatment for 30 min. The one-tenth of the produced cDNA was amplified by PCR using Taq DNA polymerase (Invitrogen) and two reporter sequence-specific primers. The PCR products were fluorescently labeled by primer extension with 6-arboxyfluorescein (6-FAM) 5'-labeled reporter sequence-specific primer (2 min at 95 C, 20 s at 68 C and 10 min at 72 C) and these products were digested with 5U of HpaI (New England Biolabs) for 2h at 37 C. The fragments were purified using Qiaquick PCR columns (Qiagen), analyzed on an ABI 3130xL genetic analyzer (Applied Biosystems) with peak positions identified by using a set of X-rhodamine (ROX)-labeled MapMarker1000 molecular weight standards (BioVentures). The raw capillary electrophoresis data was processed using Attagraph software (Attagene).
As to `c1cc(C(c2ccc(OCC3CO3)cc2)c2ccc(OCC3CO3)cc2)ccc1OCC1CO1` (stereo not given), the concentration at half-maximal activity (AC50) – broadly, the concentration at which the activity in the assay is half-maximal – is 19.8 µM (active).
On to `CC(C)Oc1ccccc1O`, for which the result was inactive.
On the same count and under the same terms, the same measure for `CC1(C)[C@H](C(=O)OCc2cccc(Oc3ccccc3)c2)[C@@H]1C=C(Cl)Cl`: “inactive”.
As for `C#C[C@]1(O)CC[C@H]2[C@@H]3CCC4=Cc5oncc5C[C@]4(C)[C@H]3CC[C@@]21C`, the AC50 is 8.11 µM (active).
As to `O=C=NC1CCC(CC2CCC(N=C=O)CC2)CC1` (stereo not given), the result was inactive.
As to `Cc1ccc(Nc2ccc(O)c3c2C(=O)c2ccccc2C3=O)cc1`, the molecule was classed as inactive.
As for `CCOC(=S)SSC(=S)OCC`, the outcome was inactive.
The same measure, in the same setting: to `CCCCCCCCCCCCN(CCCCCCCCCCCC)CCCCCCCCCCCC` belongs “inactive”.
On the same count and under the same terms, the same measure for `C=CCOc1nc(OCC=C)nc(OCC=C)n1`: “inactive”.
With `O=C(COc1ccc(Cl)cc1)N1CCN(Cc2ccc3c(c2)OCO3)CC1`, the result was inactive.
The same measure, in the same setting: to `CN(C)c1ccc(O)c2c1C[C@H]1C[C@H]3[C@H](N(C)C)C(=O)C(C(N)=O)=C(O)[C@@]3(O)C(=O)C1=C2O` belongs “inactive”.
The same measure, in the same setting: the same measure for `N#Cc1ccc(CC(=NNC(=O)Nc2ccc(OC(F)(F)F)cc2)c2cccc(C(F)(F)F)c2)cc1`: “inactive”.
On to `c1ccc2c(c1)c1cccc3ccc4cccc2c4c31`, for which the result was inactive.
The same measure, in the same setting: to `CC(=O)[C@H]1CC[C@H]2[C@@H]3CC=C4C[C@@H](O)CC[C@]4(C)[C@H]3CC[C@]12C` belongs “inactive”.
Regarding `C=CC(C)(O)CCC=C(C)CCC=C(C)C` (stereo not given), the half-maximal activity concentration (AC50) was 146 µM (active).
With `CCCC(C)C=O` (stereo not given), the molecule was called inactive.
On the same count and under the same terms, to `CCOC(=O)c1ccccc1OC` belongs “inactive”; to `CNCCCC12CCC(c3ccccc31)c1ccccc12`, “inactive”; to `Nc1cc([N+](=O)[O-])ccc1O`, “inactive”.
With `CSc1nc(NC2CC2)nc(NC(C)(C)C)n1`, the molecule was called inactive.
On the same count and under the same terms, the same measure for `Cc1ccc(S)cc1`: “inactive”; for `ClCCCl`: “inactive”.
Still for that read-out and setting: the same measure for `CCCCCCCCCCCCCCCC(=O)O`: “inactive”.
Turning to `C=CC(=O)OCCn1c(=O)n(CCOC(=O)C=C)c(=O)n(CCOC(=O)C=C)c1=O`, the call was inactive.
The same measure, in the same setting: to `C/C=C(\C)C(=O)OCc1ccccc1` belongs “inactive”; to `Sc1nc(S)nc(S)n1`, “inactive”.
With `COc1cc2ncnc(Nc3cccc(Cl)c3)c2cc1OC`, the AC50 was 9.84 µM (active).
With `CC1(C)[C@@H]2CC[C@@]1(C)[C@H](O)C2`, the outcome was inactive.
As to `CC(C)(Oc1ccc(CCNC(=O)c2ccc(Cl)cc2)cc1)C(=O)O`, the molecule was called inactive.
Still for that read-out and setting: the same measure for `CC(C)(C#N)c1cc(Cn2cncn2)cc(C(C)(C)C#N)c1`: “inactive”; for `CC1COc2ccccc2N1C(=O)C(Cl)Cl` (stereo not given): “inactive”.
Consider `CCCCC(CC)COCCC#N` (stereo not given), for which the outcome was inactive.
Same read-out and setting: the same measure for `O=C1O[C@@H]2[C@@H](O)[C@H](O)O[C@@H]2[C@H]1O`: “inactive”; for `Cc1ccc2ccccc2n1`: “inactive”.
For the molecule `O=c1cc(-c2ccccc2)oc2cc(O)cc(O)c12`, the molecule was classed as inactive.
The same measure, in the same setting: to `CCCCCCCCCCCCSC` belongs “inactive”; to `O=C(O)c1ccc([N+](=O)[O-])cc1`, “inactive”.
Regarding `CC(CC(C)(C)C)CC(C)(C)CC(C)(C)C` (stereo not given), the call was inactive.
Same read-out and setting: the same measure for `O=C1NC(=O)c2ccccc21`: “inactive”.
Consider `CCCCCCOC(=O)CCCCC`, for which the outcome was inactive.
